PubChem BioAssay (EPA / NIEHS)
Where “and” joins values, the source holds several entries; their conditions need not be identical. Equal entries are not always repeated. A structure can be active in one record and inactive in another. Calls of active or inactive are those of the source. How the source made its calls: active means hit-call score of the fitted dose curve at least 0.9, where 1 is the maximum; inactive means score below 0.9.

test: ATG_PPRE_CIS: Attagene CIS-FACTORIAL HepG2 Assay for human Peroxisome Proliferator-activated Response Element (PPRE) (AID 2282958); conditions: HepG2 PPRE cis-element reporter, Attagene transcription factor profiling; actives raise or lower the signal
In short: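 Read-out: fluorescent reporter mRNA fragments resolved by capillary electrophoresis after RT-PCR. HepG2 cells carried transiently transfected PPRE-driven cis reporter constructs and were dosed for 24 h; gain or loss of signal fitted relative to DMSO.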

Structure (SMILES)	outcome	AC50
CCC(O)=C1C(=O)CC(C(=O)O)CC1=O (stereo unspecified)	inactive	
COC(=O)c1cccc(C)c1S(=O)(=O)NC(=O)Nc1nc(OCC(F)(F)F)nc(N(C)C)n1	inactive	
N[C@@H](Cc1cc(I)c(Oc2ccc(O)c(I)c2)c(I)c1)C(=O)O	inactive	13 µM (active) and 22.3 µM (active)
CCN(Cc1c(F)cccc1Cl)c1c([N+](=O)[O-])cc(C(F)(F)F)cc1[N+](=O)[O-]	inactive	
CC(=O)[C@H]1CC[C@H]2[C@@H]3CCC4=CC(=O)CC[C@]4(C)[C@H]3CC[C@]12C	inactive	
C#CCOC(=O)[C@@H](C)Oc1ccc(Oc2ncc(Cl)cc2F)cc1		18 µM (active)
c1ccc2[nH]c(-c3cscn3)nc2c1	inactive	
CN(C)C(=O)Nc1ccc(Cl)c(Cl)c1	inactive	37 µM (active)
CCCN(CCC)c1c([N+](=O)[O-])cc(C(F)(F)F)c(N)c1[N+](=O)[O-]	inactive	
COC(=O)c1ccccc1C(=O)O	inactive	
C[C@]12CC[C@@H]3c4ccc(O)cc4C[C@@H](CCCCCCCCCS(=O)CCCC(F)(F)C(F)(F)F)[C@H]3[C@@H]1CC[C@@H]2O (stereo partly specified)	inactive	
CCC(C)OC(=O)N1CCCCC1CCO (stereo unspecified)	inactive	
COCCO	inactive	
c1ccc(Nc2ccccc2)cc1	inactive	20.6 µM (active)
O=C(c1ccccc1)C1CCCCC1	inactive	31.5 µM (active) and 67.1 µM (active)
COc1c(Cl)ccc(Cl)c1C(=O)O	inactive	
O=C(c1ccc(O)cc1O)c1ccc(O)cc1O	inactive	28.4 µM (active)
O=C(O)C1(C(=O)Nc2ccc(Cl)cc2Cl)CC1		13.7 µM (active)
CC(C)(C)[C@@H](O)[C@@H](Cc1ccc(Cl)cc1)n1cncn1	inactive	
CC(C)(c1ccc(O)cc1)c1ccc(O)cc1	inactive	28.6 µM (active) and 38.9 µM (active) and 15 µM (active)
CCOC(=O)C(C)Oc1ccc(Oc2cnc3cc(Cl)ccc3n2)cc1 (stereo unspecified)	inactive	
N#CSCSc1nc2ccccc2s1	inactive	2.81 µM (active)
CC(=O)S[C@@H]1CC2=CC(=O)CC[C@]2(C)[C@H]2CC[C@@]3(C)[C@@H](CC[C@@]34CCC(=O)O4)[C@H]12	inactive	2.4 µM (active)
CC(C)CCCCCCc1ccc(O)cc1	inactive	11.1 µM (active)
CCOC(=O)NCCOc1ccc(Oc2ccccc2)cc1		8.06 µM (active)

test: ATG_RORE_CIS: Attagene CIS-FACTORIAL HepG2 Assay for human RAR-related Orphan Receptor Element (RORE) (AID 2282959); conditions: HepG2 Attagene cis-factorial RORE reporter, mRNA; actives raise or lower the signal
In short: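 Readout: fluorescent reporter mRNA by RT-PCR plus capillary electrophoresis, 24 h after dosing transfected HepG2 cells. Endogenous transcription factor activity on a cis promoter element is measured. Gain or loss of signal fitted against DMSO.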

Structure (SMILES)	outcome	AC50
CCC(O)=C1C(=O)CC(C(=O)O)CC1=O (stereo unspecified)	inactive	
COC(=O)c1cccc(C)c1S(=O)(=O)NC(=O)Nc1nc(OCC(F)(F)F)nc(N(C)C)n1	inactive	
N[C@@H](Cc1cc(I)c(Oc2ccc(O)c(I)c2)c(I)c1)C(=O)O	inactive	
S=C([S-])NCCNC(=S)[S-].[Mn+2]	inactive	
CCN(Cc1c(F)cccc1Cl)c1c([N+](=O)[O-])cc(C(F)(F)F)cc1[N+](=O)[O-]	inactive	
S=C(S)NCCNC(=S)S.[Mn+2].[S-]C([S-])=NCCN=C([S-])[S-].[Zn+2]	inactive	19.6 µM (active)
C#CCOC(=O)[C@@H](C)Oc1ccc(Oc2ncc(Cl)cc2F)cc1	inactive	
c1ccc2[nH]c(-c3cscn3)nc2c1	inactive	
CN(C)C(=O)Nc1ccc(Cl)c(Cl)c1	inactive	100 µM (active)
CCCN(CCC)c1c([N+](=O)[O-])cc(C(F)(F)F)c(N)c1[N+](=O)[O-]	inactive	
COC(=O)c1ccccc1C(=O)O	inactive	
CC1(C)C(C=C(Cl)Cl)C1C(=O)OCc1cccc(Oc2ccccc2)c1 (stereo unspecified)	inactive	
C[C@]12CC[C@@H]3c4ccc(O)cc4C[C@@H](CCCCCCCCCS(=O)CCCC(F)(F)C(F)(F)F)[C@H]3[C@@H]1CC[C@@H]2O (stereo partly specified)	inactive	
CCC(C)OC(=O)N1CCCCC1CCO (stereo unspecified)	inactive	
COCCO	inactive	
c1ccc(Nc2ccccc2)cc1	inactive	
O=C(c1ccccc1)C1CCCCC1	inactive	
COc1c(Cl)ccc(Cl)c1C(=O)O	inactive	
O=C(c1ccc(O)cc1O)c1ccc(O)cc1O	inactive	
CCOC(=O)c1ccc(O)cc1	inactive	57.3 µM (active)
O=C(O)C1(C(=O)Nc2ccc(Cl)cc2Cl)CC1	inactive	
CC(C)(C)[C@@H](O)[C@@H](Cc1ccc(Cl)cc1)n1cncn1	inactive	
CCOC(=O)C(C)Oc1ccc(Oc2cnc3cc(Cl)ccc3n2)cc1 (stereo unspecified)	inactive	
N#CSCSc1nc2ccccc2s1	inactive	
CC(=O)S[C@@H]1CC2=CC(=O)CC[C@]2(C)[C@H]2CC[C@@]3(C)[C@@H](CC[C@@]34CCC(=O)O4)[C@H]12	inactive	
CC(C)CCCCCCc1ccc(O)cc1	inactive	
CCOC(=O)NCCOc1ccc(Oc2ccccc2)cc1		13.3 µM (active)

test: ATG_Sox_CIS: Attagene CIS-FACTORIAL HepG2 Assay for human SRY-box transcription factor (SOX) (AID 2282960); conditions: HepG2 Attagene cis-factorial SOX reporter, mRNA; actives raise or lower the signal
In short: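 Read-out: fluorescent RT-PCR products of SOX1-linked reporter transcripts resolved by capillary electrophoresis, fitted bidirectionally against DMSO. Transiently transfected HepG2 cells, 24 h after chemical exposure, endogenous transcription factor activity.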

Structure (SMILES)	outcome	AC50
CCC(O)=C1C(=O)CC(C(=O)O)CC1=O (stereo unspecified)	inactive	
COC(=O)c1cccc(C)c1S(=O)(=O)NC(=O)Nc1nc(OCC(F)(F)F)nc(N(C)C)n1	inactive	
N[C@@H](Cc1cc(I)c(Oc2ccc(O)c(I)c2)c(I)c1)C(=O)O	inactive	
S=C([S-])NCCNC(=S)[S-].[Mn+2]	inactive	
CCN(Cc1c(F)cccc1Cl)c1c([N+](=O)[O-])cc(C(F)(F)F)cc1[N+](=O)[O-]	inactive	
CC(=O)[C@H]1CC[C@H]2[C@@H]3CCC4=CC(=O)CC[C@]4(C)[C@H]3CC[C@]12C	inactive	
S=C(S)NCCNC(=S)S.[Mn+2].[S-]C([S-])=NCCN=C([S-])[S-].[Zn+2]	inactive	16.5 µM (active) and 23 µM (active) and 22.3 µM (active)
C#CCOC(=O)[C@@H](C)Oc1ccc(Oc2ncc(Cl)cc2F)cc1	inactive	
c1ccc2[nH]c(-c3cscn3)nc2c1	inactive	
CN(C)C(=O)Nc1ccc(Cl)c(Cl)c1	inactive	
CCCN(CCC)c1c([N+](=O)[O-])cc(C(F)(F)F)c(N)c1[N+](=O)[O-]	inactive	
COC(=O)c1ccccc1C(=O)O	inactive	
CC1(C)C(C=C(Cl)Cl)C1C(=O)OCc1cccc(Oc2ccccc2)c1 (stereo unspecified)	inactive	
C[C@]12CC[C@@H]3c4ccc(O)cc4C[C@@H](CCCCCCCCCS(=O)CCCC(F)(F)C(F)(F)F)[C@H]3[C@@H]1CC[C@@H]2O (stereo partly specified)	inactive	
CCC(C)OC(=O)N1CCCCC1CCO (stereo unspecified)	inactive	
COCCO	inactive	
c1ccc(Nc2ccccc2)cc1	inactive	
O=C(c1ccccc1)C1CCCCC1	inactive	
COc1c(Cl)ccc(Cl)c1C(=O)O	inactive	
O=C(c1ccc(O)cc1O)c1ccc(O)cc1O	inactive	
CCOC(=O)c1ccc(O)cc1	inactive	
O=C(O)C1(C(=O)Nc2ccc(Cl)cc2Cl)CC1	inactive	
CC(C)(C)[C@@H](O)[C@@H](Cc1ccc(Cl)cc1)n1cncn1	inactive	
CC(C)(c1ccc(O)cc1)c1ccc(O)cc1	inactive	
CCOC(=O)C(C)Oc1ccc(Oc2cnc3cc(Cl)ccc3n2)cc1 (stereo unspecified)	inactive	
N#CSCSc1nc2ccccc2s1	inactive	
CC(=O)S[C@@H]1CC2=CC(=O)CC[C@]2(C)[C@H]2CC[C@@]3(C)[C@@H](CC[C@@]34CCC(=O)O4)[C@H]12	inactive	
CC(C)CCCCCCc1ccc(O)cc1	inactive	17.8 µM (active) and 17.5 µM (active)
CCOC(=O)NCCOc1ccc(Oc2ccccc2)cc1	inactive	
CCNc1nc(N)nc(Cl)n1	inactive	
